Molecular target: T1, Aspartate--tRNA(Asp/Asn) ligase (Mycobacterium tuberculosis (strain ATCC 25618 / H37Rv)) (UniProt P9WFW3); further: in the data most compounds retested in dose-response had high values
T1 sequence (whole entry): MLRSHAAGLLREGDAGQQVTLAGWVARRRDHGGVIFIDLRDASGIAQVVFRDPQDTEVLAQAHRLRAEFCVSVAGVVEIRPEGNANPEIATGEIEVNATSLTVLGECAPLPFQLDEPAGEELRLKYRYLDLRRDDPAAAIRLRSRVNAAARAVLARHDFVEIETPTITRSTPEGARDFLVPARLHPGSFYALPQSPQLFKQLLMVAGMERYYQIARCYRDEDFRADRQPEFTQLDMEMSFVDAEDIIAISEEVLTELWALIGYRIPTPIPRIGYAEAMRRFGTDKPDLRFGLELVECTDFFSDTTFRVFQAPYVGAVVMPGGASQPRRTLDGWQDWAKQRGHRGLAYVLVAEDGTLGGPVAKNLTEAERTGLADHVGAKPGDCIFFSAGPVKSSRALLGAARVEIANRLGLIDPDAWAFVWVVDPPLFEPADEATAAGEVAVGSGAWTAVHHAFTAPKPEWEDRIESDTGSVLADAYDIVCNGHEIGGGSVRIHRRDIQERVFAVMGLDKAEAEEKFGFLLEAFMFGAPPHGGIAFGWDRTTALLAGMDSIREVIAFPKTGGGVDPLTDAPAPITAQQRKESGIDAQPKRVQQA
Assay: Assay for Asp RNA synthetase-1 from Mycobacterium tuberculosis
Type: functional
Parameters: scale not given: direction of the effect not stated beside the values
Conditions: 30 µM

Compound	Percent Effect [%]
CN(Cc1cccc(F)c1)C(=O)CN1CCOC(Cn2cccn2)C1 (stereo not given)	-0.139
CCOC(=O)N1CCN(c2nc(NCCCO)c3ccccc3n2)CC1	1.68
Cc1cc(NC(=O)CN2CCc3nn(C)c(=O)cc3C2)on1	11.6
COc1ccc(C2=CCN(C(=O)C3CCN(C)C(=O)C3)CC2)cc1 (stereo not given)	3.17
COc1cc(C)sc1C(=O)N1CC(c2cccnc2)C1	3.09
Cn1ncc(C(=O)N2CCCC(n3cccn3)C2)c1C1CC1 (stereo not given)	3.87
c1ccc(-c2noc(CN3CCOC(Cn4cccn4)C3)n2)nc1 (stereo not given)	-2.01
CC(=O)Nc1nc(C(=O)NC(C)c2ccc3c(c2)OCCO3)cs1 (stereo not given)	-1.73
CC(C)c1nccn1-c1cccc(C2CCCN(C3CCCC3)C2)n1 (stereo not given)	3.46
CNc1cc(C2CCCN2C(=O)c2ccc3oc(=O)n(C)c3c2)ccn1 (stereo not given)	4.04
Cn1ccc(C(=O)N2CCC[C@]3(C[C@@H](OCc4ccccn4)CO3)C2)n1	-1.05
O=C(C1=CCCCC1)N1CCC2(CC1)COC(COc1ccccn1)C2 (stereo not given)	0.351
CCc1ncnc2c1CCN(C(=O)N1CCCC1)CC2	1.98
CN(C)[C@@H]1CCN(C(=O)NC2CCCC2)[C@H]1Cc1cnn(C)c1	-2.75
Cc1nc(CN(C)C2CCN(Cc3ccc4ccccc4n3)C2)no1 (stereo not given)	3.73
O=C(Cn1nc2c(cc1=O)CSCC2)NC(Cc1ccccc1)C(=O)O (stereo not given)	0.581
CC(Cn1cccn1)NC(=O)NCc1ccccn1 (stereo not given)	-4.37
COCCN1C[C@H]2CC[C@@]3(N=C(C)N(CC4CC4)C3=O)[C@H]2C1	4.94
O=C(CCc1nc2cccnc2[nH]1)Nc1cccnc1	-1.77
Cc1ccc(NC(=O)NC(C)c2nc[nH]n2)s1 (stereo not given)	3.94

Compound	Percent Effect [%]
CC(=O)N1CCCN(Cc2csc(-c3ncccn3)n2)CC1	5.15
CC(C)CNC(=O)[C@H]1CCS(=O)(=O)[C@@H]2CN(Cc3cccc(Cl)c3)C[C@H]12	-3.06
Cn1ncc2c1CCCC2NCc1cc(Br)cs1 (stereo not given)	-1.12
COc1ccc(F)c(CN2CCC(c3cc(O)nc(C)n3)C2)c1 (stereo not given)	-6.3
Cn1nc2c(cc1=O)CN(CC(=O)Nc1ccc(Cl)cn1)CC2	48.3
CNC(=O)CCCNCc1c(C(C)C)nn(C)c1N(C)C	1.04
Cc1cc(C)n(CC(=O)N2CCC(c3nc(C)no3)CC2)n1	3.56
CNC(=O)c1ccc(C(=O)N2CCCC2c2cnn(C)c2)cn1 (stereo not given)	-5.79
Cc1cc(CN2CCCC(C)(CO)C2)ccc1F (stereo not given)	-3.62
O=C(Cn1cccnc1=O)NCCc1ccc2c(c1)OCCO2	2.57
COc1ccc(C2SC(C)=Nc3c2c(=O)[nH]n3C2CCCCC2)cc1O (stereo not given)	3.89
O=C(O)C1(Cc2ccccc2Cl)CCN(c2ncccc2F)CC1	2.22
COc1ccc(CCN2CCCC2Cn2nc(C)nc2C)cc1 (stereo not given)	-3.2
Cc1cn2c(n1)CCC(NC(=O)c1cnc(C)nc1C(C)C)C2 (stereo not given)	2.91
O=C(COCc1ccccc1Cl)N1CCCC(n2cccn2)C1 (stereo not given)	-1.04
O=C(CSc1ccncc1)N1C[C@H]2CC[C@@H]1CN(Cc1cccnc1)C2	2.67
CCN(C)S(=O)(=O)N(CC)Cc1ccc2c(c1)OCO2	3.49
Cc1cc(CNc2cc(Cl)ccc2OCCS(C)(=O)=O)no1	-2.26
CN(Cc1nc(C2CC2)no1)C1CCCN(c2cccnn2)C1 (stereo not given)	-4.8
COc1ncccc1CN1Cc2nnn(C)c2C(COCC2CC2)C1 (stereo not given)	4.09

Molecular target: Shiga toxin 2 (Escherichia coli O157:H7) (UniProt P09385+P09386)
Assay: E. coli 0.157:H7 Shiga Toxin SOP - stx2 screening assay
Type: functional
Parameters: scale not given: direction of the effect not stated beside the values
Conditions: 30 µM

Compound	Percent Effect [%]
CN(Cc1cccc(F)c1)C(=O)CN1CCOC(Cn2cccn2)C1 (stereo not given)	0.15
CCOC(=O)N1CCN(c2nc(NCCCO)c3ccccc3n2)CC1	-29.9
Cc1cc(NC(=O)CN2CCc3nn(C)c(=O)cc3C2)on1	-13.1
COc1ccc(C2=CCN(C(=O)C3CCN(C)C(=O)C3)CC2)cc1 (stereo not given)	27.5
COc1cc(C)sc1C(=O)N1CC(c2cccnc2)C1	12.6
Cn1ncc(C(=O)N2CCCC(n3cccn3)C2)c1C1CC1 (stereo not given)	-7.05
c1ccc(-c2noc(CN3CCOC(Cn4cccn4)C3)n2)nc1 (stereo not given)	11.3
CC(=O)Nc1nc(C(=O)NC(C)c2ccc3c(c2)OCCO3)cs1 (stereo not given)	7.36
CC(C)c1nccn1-c1cccc(C2CCCN(C3CCCC3)C2)n1 (stereo not given)	3.04
CNc1cc(C2CCCN2C(=O)c2ccc3oc(=O)n(C)c3c2)ccn1 (stereo not given)	7
Cn1ccc(C(=O)N2CCC[C@]3(C[C@@H](OCc4ccccn4)CO3)C2)n1	-3.97
O=C(C1=CCCCC1)N1CCC2(CC1)COC(COc1ccccn1)C2 (stereo not given)	-19.1
CCc1ncnc2c1CCN(C(=O)N1CCCC1)CC2	-14
CN(C)[C@@H]1CCN(C(=O)NC2CCCC2)[C@H]1Cc1cnn(C)c1	-11.7
Cc1nc(CN(C)C2CCN(Cc3ccc4ccccc4n3)C2)no1 (stereo not given)	-68.9
O=C(Cn1nc2c(cc1=O)CSCC2)NC(Cc1ccccc1)C(=O)O (stereo not given)	-19.5
CC(Cn1cccn1)NC(=O)NCc1ccccn1 (stereo not given)	-30.2
COCCN1C[C@H]2CC[C@@]3(N=C(C)N(CC4CC4)C3=O)[C@H]2C1	-12.7
O=C(CCc1nc2cccnc2[nH]1)Nc1cccnc1	-77.4
Cc1ccc(NC(=O)NC(C)c2nc[nH]n2)s1 (stereo not given)	17.2

Compound	Percent Effect [%]
CC(=O)N1CCCN(Cc2csc(-c3ncccn3)n2)CC1	-13
CC(C)CNC(=O)[C@H]1CCS(=O)(=O)[C@@H]2CN(Cc3cccc(Cl)c3)C[C@H]12	-29.7
Cn1ncc2c1CCCC2NCc1cc(Br)cs1 (stereo not given)	7.1
COc1ccc(F)c(CN2CCC(c3cc(O)nc(C)n3)C2)c1 (stereo not given)	-8.55
Cn1nc2c(cc1=O)CN(CC(=O)Nc1ccc(Cl)cn1)CC2	-4.57
CNC(=O)CCCNCc1c(C(C)C)nn(C)c1N(C)C	3.71
Cc1cc(C)n(CC(=O)N2CCC(c3nc(C)no3)CC2)n1	3.16
CNC(=O)c1ccc(C(=O)N2CCCC2c2cnn(C)c2)cn1 (stereo not given)	-8.21
Cc1cc(CN2CCCC(C)(CO)C2)ccc1F (stereo not given)	14.3
O=C(Cn1cccnc1=O)NCCc1ccc2c(c1)OCCO2	-33.8
COc1ccc(C2SC(C)=Nc3c2c(=O)[nH]n3C2CCCCC2)cc1O (stereo not given)	-40
O=C(O)C1(Cc2ccccc2Cl)CCN(c2ncccc2F)CC1	-10.7
COc1ccc(CCN2CCCC2Cn2nc(C)nc2C)cc1 (stereo not given)	-22.5
Cc1cn2c(n1)CCC(NC(=O)c1cnc(C)nc1C(C)C)C2 (stereo not given)	20.9
O=C(COCc1ccccc1Cl)N1CCCC(n2cccn2)C1 (stereo not given)	20
O=C(CSc1ccncc1)N1C[C@H]2CC[C@@H]1CN(Cc1cccnc1)C2	-11.3
CCN(C)S(=O)(=O)N(CC)Cc1ccc2c(c1)OCO2	12.6
Cc1cc(CNc2cc(Cl)ccc2OCCS(C)(=O)=O)no1	-0.408
CN(Cc1nc(C2CC2)no1)C1CCCN(c2cccnn2)C1 (stereo not given)	0.986
COc1ncccc1CN1Cc2nnn(C)c2C(COCC2CC2)C1 (stereo not given)	-10.1

From ChEMBL document CHEMBL3988442, “University of Dundee, Small-Polar-MMV Screening Library” (2021)
